Sampled rows, rich in hits. Any-hit rate of the full collection: about 3.5%.
Mtb betalactam: beta-lactam sensitization of Mtb H37Rv | M. tuberculosis H37Rv growth with meropenem, percent inhibition | inhibition, % at 25 µM | hit rate 0.27% among 330,000 | AID 434955; call rule not given here;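 also: growth measured after seven days incubation then overnight dye step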
Rv3671c protease: inhibits the M. tuberculosis serine protease Rv3671c; inhibition, % at 5.96 µM; hit rate 0.048% among 320,000; P9WHR9; in the data active = inhibition above about 38%;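 also: extracellular domain of Rv3671c used as enzyme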
Target sequence (P9WHR9 whole entry, looked up, the tested form may be a part): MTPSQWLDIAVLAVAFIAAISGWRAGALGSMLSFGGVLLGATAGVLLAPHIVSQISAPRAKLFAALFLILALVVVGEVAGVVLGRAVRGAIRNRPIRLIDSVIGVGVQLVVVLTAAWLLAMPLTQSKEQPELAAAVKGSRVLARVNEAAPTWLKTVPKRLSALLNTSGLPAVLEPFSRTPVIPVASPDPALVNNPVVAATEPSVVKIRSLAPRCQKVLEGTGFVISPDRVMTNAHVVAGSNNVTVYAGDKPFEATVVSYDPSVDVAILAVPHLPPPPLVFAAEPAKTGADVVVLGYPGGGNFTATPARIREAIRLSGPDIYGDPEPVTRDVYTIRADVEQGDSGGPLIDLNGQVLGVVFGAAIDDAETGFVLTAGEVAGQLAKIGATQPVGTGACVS
GDH-TPI counter-1: inhibits GDH-TPI coupling enzymes, artifact for Mtb FBA screen; GDH-TPI coupled enzyme counterscreen, NADH absorbance; inhibition, % at 4.8 µM; hit rate 1.2% among 360,000; AID 588335; in the data active = inhibition above about 30%
Mtb FBA inh: Mtb fructose-bisphosphate aldolase inhibition; P9WQA3; purified M. tuberculosis FBA, fluorescence read-out; inhibition, % at 1 µM; hit rate 2.3% among 360,000
Mtb UGM inh: blocks M. tuberculosis UGM enzyme | P9WIQ1 | purified UGM, fluorescence polarization probe displacement | inhibition, % at 10 µM | hit rate 0.06% among 320,000 | AID 504406; in the data active = inhibition above about 10%, passing the limit was not always enough
Mtb FBA confirm: confirmation of M. tuberculosis fructose-bisphosphate aldolase inhibitors; purified M. tuberculosis FBA, fluorescence read-out; hit rate 78% among 5,600; shares compounds with Mtb FBA inh; inhibition, % at 1 µM
GDH-TPI counter-2: counter-screen for M. tuberculosis FBA inhibitors: GDH-TPI coupled enzyme inhibition; hit rate 81% among 5,600; shares compounds with Mtb FBA inh; GDH-TPI coupled enzyme counterscreen, fluorescence; inhibition, % at 1 µM; in the data active = inhibition above about 10%
GDH-TPI dose: inhibits GDH-TPI coupling enzymes in dose response. shares compounds with Mtb FBA inh. GDH-TPI coupled enzyme assay, fluorescence, artifact counterscreen. IC50, µM. hit rate 79% among 170; call rule not given here
Numbers stand for hits; – = inactive; ? = inconclusive; · = no result shown; + = active, no number. Rule as the data show it, unless noted: active = inhibition above about 27%; inactive = the rest.

SMILES	Mtb betalactam	Rv3671c protease	GDH-TPI counter-1	Mtb FBA inh	Mtb UGM inh	Mtb FBA confirm	GDH-TPI counter-2	others
C=CCNc1nc(Nc2ccc(-c3nc4ccccc4o3)cc2)nc(N2CCOCC2)n1	–	–	35.3	97.0	–	–	–	GDH-TPI dose=0.493
COc1ccc(C=C2C(=O)NC(=S)NC2=O)cc1OC	·	·	–	–	·	·	·
NNC(=O)c1csc(Cc2c(Cl)sc3ccc(Cl)cc23)n1	–	–	–	–	–	·	·
COc1ccccc1-c1c(C)oc2cc(OC(=O)c3ccco3)ccc2c1=O	–	–	–	36	–	–	–	GDH-TPI dose=4.5
CCOC(=O)c1[nH]c2ccc(C)cc2c1NC(=O)CN1CCCCC1	–	–	–	–	–	·	·
COc1ccc2cnn(-c3ccc(OC(F)(F)F)cc3)c(=O)c2c1OC	–	–	–	–	–	·	·
O=C(COC(=O)[C@@H]1CCCN1C(=O)c1cccs1)NCCc1ccccc1	–	–	–	27	–	–	–
COc1ccc(-c2nc3c4ccccc4ccn3c2CN2CCOCC2)cc1OC	–	–	–	37	–	74	51
O=C1C=C(c2cccc(Br)c2)C[C@@H](c2ccc(Cl)cc2)C1	–	–	–	–	–	·	·
CCOc1c2ccc(C(=O)NCCCCc3ccccc3)cc2nn1C	–	–	–	60	–	–	–
COC(=O)c1ccc2c(c1)C(C)(C)C(/C=C/c1ccc(O)cc1)=[N+]2C	–	–	–	–	–	·	·
COc1ccc(-c2ncccc2O)cc1	–	–	–	40	–	88	91
COc1ccc(C(C)=O)cc1COC(=O)Cc1cc(OC)c(OC)c(OC)c1	–	–	–	–	–	·	·
CCCN(CCC)CCNC(=O)c1cc2c(-c3ccccc3F)nn(C)c2s1	–	–	–	87	–	100	81
COCCNc1oc(/C=C/c2ccccc2OC)nc1S(=O)(=O)c1ccccc1	–	–	–	–	–	·	·
O=c1nc2ccccc2c2n1CC(CN1CCN(C(c3ccccc3)c3ccccc3)CC1)N2 (stereo not given)	–	–	–	–	–	·	·
COc1cc2oc(=O)ccc2cc1[C@H](O)[C@@H](O)C(C)(C)O	–	–	–	48.8	–	47.4	31.9
CCCCCCC(=O)Nc1c2c(nc3ccccc13)N(C)CC2	–	–	–	47.8	–	93.8	100.5
CCCn1c(=NC(=O)c2ccncc2)c(C#N)cc2c(=O)n3cccc(C)c3nc21	·	·	–	–	·	·	·
CC(C)=CCOc1ccc2ccc(=O)oc2c1	–	–	–	65	–	60	50
CCn1ccnc1CN(C)Cc1cn[nH]c1-c1ccc(F)cc1F	–	–	–	90.5	–	–	–
CNC(=O)C1Cc2c(-c3ccc4c(c3)OCO4)ccnc2O1 (stereo not given)	·	·	–	59.7	·	96.8	76.5
CCC(C)n1c(C)nc2c(c1=O)c1nc3ccccc3nc1n2CCC1=CCCCC1 (stereo not given)	–	–	–	31.6	–	+	+
CN(C)C=Nc1ccc2nc3c(cc2c1)[nH]c1ccccc13	?	–	–	51	–	172	144
CCOCC(=O)Nc1ccc2c(c1)N(S(=O)(=O)c1cccs1)CCC2	–	–	–	–	–	·	·
SMILES	Mtb betalactam	Rv3671c protease	GDH-TPI counter-1	Mtb FBA inh	Mtb UGM inh	Mtb FBA confirm	GDH-TPI counter-2	others
COc1ccc(-c2cc(=Nc3ccc(C)cc3)c3ccccc3o2)cc1	·	–	–	29	–	108	77
CCC1(CC)NC(=O)N(CC(=O)OCC(=O)Nc2ccc(OC(F)(F)F)cc2)C1=O	–	–	–	–	–	·	·
CC1=C[C@@H]2c3cccc4[nH]cc(c34)C[C@H]2N(C)C1	–	–	–	82	–	52	49
Cc1ccc(CN2CCN(/N=C/c3ccc(Cl)c([N+](=O)[O-])c3)CC2)cc1	–	–	–	–	–	·	·
Cc1cc(C)n2nc(C(=O)OCC(=O)c3ccccc3)nc2n1	–	–	–	28	–	95	68
CC(OC(=O)c1ccccc1NCCO)C(=O)NCC(=O)Nc1ccc(F)c(F)c1F (stereo not given)	–	–	–	91	–	128	97
Fc1ccc(CNc2cnccn2)cc1	–	–	–	71	–	–	–
O=S(=O)(O)c1cc(O)c2cc(Nc3ccccc3)ccc2c1	·	·	–	48	·	91	98
CCOc1ccc(-c2nc3n(c(=O)c2C#N)CCS3)cc1	–	–	–	32.0	–	71.5	61.8
COC(=O)CCc1c(C)c(C(=O)c2ccc(F)cc2)c2ccccn12	–	–	–	–	–	·	·
CCCOc1ccc(CCC(=O)N/N=C/c2ccncc2)cc1	–	–	–	–	–	·	·
Cc1cc(OCC(=O)N2CCC(O)(c3ccc(Cl)cc3)CC2)c2c(C)cc(=O)oc2c1	–	–	–	–	–	·	·
Cc1csc(SC(C)C(=O)NCC2CCCCC2)n1 (stereo not given)	–	–	–	–	–	·	·
O=[N+]([O-])c1ccc(/C=N\NS(=O)(=O)c2ccc(F)cc2)o1	–	–	–	–	–	·	·
COc1cc(/C=C2/NC(=O)NC2=O)ccc1OCC(=O)Nc1ccc(F)cc1	–	–	–	–	–	·	·
CC(C)c1ccc(NC(=S)Nc2cccc3ccccc23)cc1	–	–	–	30.1	–	68.3	54.7
N#Cc1c(-c2ccccc2)c(C#N)c2nc3ccccc3n2c1N	–	–	–	83.0	–	91.4	67.1
CCOc1ccc2cc(C(=O)NCc3ccccc3)c(=N)oc2c1	–	–	–	40.9	–	52.7	35.2
CC(Oc1ccc2c(-c3ccccc3)cc(=O)oc2c1)C(=O)NCC1CCC(C(=O)O)CC1 (stereo not given)	–	–	–	–	–	·	·
Cc1cc(NC(=O)CSc2nc(N)c(NC(=O)c3ccco3)c(=O)[nH]2)no1	–	–	–	–	–	·	·
COc1ccc2nc(-c3ccccc3)cc(C(=O)OCC(=O)NC3CC3)c2c1	·	·	–	–	·	·	·
COCCC1CCCCN1C(=O)c1cccc(OC2CCN(C3CCCC3)CC2)c1 (stereo not given)	–	–	–	–	–	·	·
CN(CCC#N)C(=O)COC(=O)c1ccccc1OCc1ccccc1Cl	–	–	–	–	–	·	·
Cc1cc(SCC(=O)NN)c2cc(Br)ccc2n1	–	–	–	–	–	·	·
C#CCOc1ccc2c(C)cc(=O)oc2c1	–	–	–	40	–	64	44
Cc1cc(NC(=O)CCC(=O)N(c2ccccc2C)C(C(=O)NC2CCCC2)c2ccccc2)no1 (stereo not given)	–	–	–	86.4	–	+	167.0
CCOc1ccc(NC(=S)Nc2cccc3ccccc23)cc1	–	–	–	57.8	–	82.0	72.9
COc1cc(-c2nc(CN3CCN(C(=O)c4ccco4)CC3)c(C)o2)ccc1F	–	–	–	–	–	·	·
CCOC(=O)C(=CN=C(N)Nc1nc2ccccc2o1)C(=O)OCC	–	–	–	32	–	29	23

Compound activity (PubChem)
